In PubChem BioAssay (Tox21):
Results filed as inconclusive are left out. Unmarked numbers belong to inactive results. Active and inactive are the calls of the source. Calls follow the shape of the dose curve; as a rule, active = well fitted cell-killing curve with a large enough effect in the repeat runs; inconclusive = weak or mixed curves, or effect the other way; inactive = no such curve, though single readings can be large or run the other way. Positions of bridges follow the written chain, without caps; N, C: chain ends. Non-standard residues stand in square brackets, D forms with d. Residues, ends and D or L forms follow the SMILES beside them. Orn = NCCC[C@H](N)C(=O)O; Mpa = O=C(O)CCS

experiment: qHTS assay for identifying genotoxic compounds that show differential cytotoxicity against isogenic chicken DT40 cell lines with known DNA damage response pathways - Rev3 mutant cell line (AID 743014); conditions: chicken DT40 Rev3-/- viability, CellTiter-Glo, 40 h; series mostly up to 68.4 µM; activity, negative = cytotoxicity: at the top concentration; also: nearly all actives have a fitted effect of over 55% in size
From the text: National Center for Advancing Translational Sciences [NCATS]
NIH Chemical Genomics Center [NCGC]
U.S. Environmental Protection Agency [EPA]
National Institutes of Environmental Health Sciences [NIEHS]
National Toxicology Program [NTP]
U.S. Food and Drug Administration [FDA]
DNA repair pathways play a critical role in cellular homeostasis by repairing DNA damage induced by endogenous processes and xenobiotics. Isogenic chicken DT40 cell lines deficient in different DNA repair pathways can be used to identify genotoxic compounds and aid in characterizing the nature of the DNA damage induced. Two DNA repair-deficient cell lines with disrupted genes, Rad54/Ku70 or Rev3, were used to screen the Tox21 10K compound library. Possible genotoxicity was based on the presence of a significant increase in cytotoxicity in one or more of the DNA repair-deficient cell lines compared to that observed in the parental DNA repair-proficient cell line. CellTiter Glo viability assay (Promega, Madison, WI) was used to measure cell viability in these cells after compound treatment. This assay includes the data from the Rev3 mutant cell line.
Tox21 Assay Protocol Summary:
300 DT40 mutant cells in 5 uL/well were dispensed into white, solid-bottom 1536-well plates using a Multidrop Combi (ThermoFisher Scientific, Waltham, MA) dispenser. After the assay plates were incubated at 37 C/5% CO2 for approximately 0.5 hour, 23 nL of compounds dissolved in DMSO, positive controls or DMSO only was transferred into the assay plate by a pintool work station (Kalypsys, San Diego, CA). The assay plates were incubated at 37 C/5% CO2 for 40 hours. After 5 uL per well of CellTiter-Glo reagent was added into each well of the assay plates, the plates were incubated for 30 min at room temperature and the luminescence intensity of the plates was measured using a ViewLux (PerkinElmer, Shelton, CT) plate reader.
% is scaled to controls: 0 for no effect and ±100 for the full control effect; potency is read from the fitted curve at half-maximal effect.

SMILES	activity, negative = cytotoxicity	Potency
O=c1[nH]cnc2[nH]cc(CN3CCCCC3)c12	6.55%	
CCCCCCCCCCCCCCCC(=O)O[C@@H]1CC(C)=C(/C=C/C(C)=C/C=C/C(C)=C/C=C/C=C(C)/C=C/C=C(C)/C=C/C2=C(C)C[C@@H](OC(=O)CCCCCCCCCCCCCCC)CC2(C)C)C(C)(C)C1	2.05%	
S=C1SCN(Cc2ccccc2)CN1Cc1ccccc1		13.3 µM (active)
CNc1cc(OC)c(C(=O)N[C@H]2CCN(Cc3ccccc3)[C@H]2C)cc1Cl		4.73 µM (active)
CN1c2cc(O)c(N=NC(N)=O)cc2CC1S(=O)(=O)O (stereo not given)	6.63%	
COc1cc2c(cc1OC)[C@@H](c1ccccc1)CN(C)CC2	-18.8%	
CC#CCC(C)[C@H](O)/C=C/[C@@H]1[C@H]2c3cccc(CCCC(=O)O)c3O[C@H]2C[C@H]1O (stereo not given in full)	2.23%	
COc1ccc(CC2c3cc(OC)c(OC)cc3CC[N+]2(C)CCC(=O)OCCCCCOC(=O)CC[N+]2(C)CCc3cc(OC)c(OC)cc3C2Cc2ccc(OC)c(OC)c2)cc1OC (stereo not given)	4.1% [at 31.4 µM]	
C[C@H](CSC(=O)c1ccccc1)C(=O)N1C[C@@H](Sc2ccccc2)C[C@H]1C(=O)O	-5.22%	
CCCCCCCCCCCCCCCCCCOP(=O)([O-])OC1CC[N+](C)(C)CC1	-10.2% [at 31.4 µM]	
CCOc1ccc(C[C@H]2NC(=O)CCSSC[C@@H](C(=O)N3CCC[C@H]3C(=O)N[C@@H](CCCN)C(=O)NCC(N)=O)NC(=O)[C@H](CC(N)=O)NC(=O)[C@H]([C@@H](C)O)NC(=O)[C@H]([C@@H](C)CC)NC2=O)cc1 ([Mpa][dY](Et)ITNCP[Orn]G-NH2; disulfide 1-6)	14.4%	
O=C(O)C1=C(CSc2nnnn2CS(=O)(=O)O)CS[C@@H]2[C@H](NC(=O)[C@H](O)c3ccccc3)C(=O)N12	12.5%	
COc1ccc(C2(C#N)CCC(C(=O)O)CC2)cc1OC1CCCC1 (stereo not given)	9.09%	
CS(=O)(=O)NC(=O)CCC/C=C\C[C@H]1C(=O)C[C@@H](O)[C@@H]1/C=C/[C@H](O)COc1ccccc1	8.35%	
COc1ccc2cc([C@H](C)CO)ccc2c1	14.9%	
COC(=O)[C@@H](N)CS	-2.77%	
N[C@@H](C(=O)N[C@@H]1C(=O)N2C(C(=O)O)=C(Cl)CC[C@H]12)c1ccccc1	1.25%	
O=C(O)c1cc(O)c2c(c1)[O][Bi][O]2	0.574%	
FC(F)(F)C(F)(F)C(F)(F)C(F)(F)C(F)(F)C(F)(F)F	6.97%	
CCCCCCCCCCCCCCCCCC(=O)OCC(C)O (stereo not given)	2.12%	

SMILES	activity, negative = cytotoxicity	Potency
O=P(O)(O)OC(Cn1cncn1)(Cn1cncn1)c1ccc(F)cc1F	1.49%	
CC(CN1c2ccccc2Sc2cccnc21)N(C)C (stereo not given)	-19.6%	
CS(=O)(=O)OCCCNCCCOS(C)(=O)=O	4.68%	
CN1CCc2c(c3ccccc3n2Cc2ccccc2)C1	0.0417% [at 31.4 µM]	
CC[C@]1(O)CC2CN(CCc3c([nH]c4ccccc34)[C@@](C(=O)OC)(c3cc4c(cc3OC)N(C)[C@H]3[C@@](O)(C(N)=O)[C@H](O)[C@]5(CC)C=CCN6CC[C@]43[C@@H]65)C2)C1 (stereo not given in full)		0.0531 µM (active)
CC(C(=O)O)c1ccc(N2Cc3ccccc3C2=O)cc1 (stereo not given)	-5.9%	
NCCCNCCCCNC(=O)C(O)NC(=O)CCCCCCN=C(N)N (stereo not given)		1.68 µM (active)
CC(=O)[C@]1(O)Cc2c(O)c3c(c(O)c2[C@@H](O[C@H]2C[C@H](N)[C@H](O)[C@H](C)O2)C1)C(=O)c1c(O)cccc1C3=O		0.0188 µM (active)
CC(CC(c1ccccc1)c1ccccc1)NC(C)(C)C (stereo not given)		23.7 µM (active)
CC(CN1c2ccccc2Sc2ccc(S(=O)(=O)N(C)C)cc21)N(C)C (stereo not given)		26.6 µM (active)
CCN1C(=O)NC(c2ccccc2)C1=O (stereo not given)	-16.5% [at 31.4 µM]	
CCN(CC)CCCC(C)Nc1cc(/C=C/c2ccccc2Cl)nc2cc(Cl)ccc12 (stereo not given)		29.8 µM (active)
CCCC1C(=O)N2C(N(C)C)=Nc3ccc(C)cc3N2C1=O (stereo not given)	-0.0075% [at 31.4 µM]	
CN1CCN(CCC=C2c3ccccc3Sc3ccc(S(=O)(=O)N(C)C)cc32)CC1		13.3 µM (active)
CC(=O)Nc1ccc(NC(=S)NC(=O)c2ccc(C(C)(C)C)cc2)cc1		2.66 µM (active)
CN1CC(O)c2cc(N=NC(N)=O)c(O)cc21 (stereo not given)	-10.3%	
NC[C@@H]1O[C@H](O[C@H]2[C@@H](O)[C@H](O[C@@H]3[C@@H](O)[C@H](N)C[C@H](N)[C@H]3O[C@H]3O[C@H](CN)[C@@H](O)[C@H](O)[C@H]3N)O[C@@H]2CO)[C@H](N)[C@@H](O)[C@@H]1O	0.41%	
C[C@@H]1CCC2[C@@H](C)[C@@H](O)O[C@@H]3O[C@@]4(C)CC[C@@H]1[C@@]23OO4 (stereo not given in full)		0.133 µM (active)
OC[C@@H](O)C(O)[C@H](O)CO	15%	
Cc1ccc(S(=O)(=O)NC(=O)N[C@@H](C)Cc2ccccc2)cc1	7.51%	
